Experiment [1] deals with human Sirtuin 1 (SIRT1), SIRT1 (gene 23411) (UniProt Q96EB6). As to the kind of experiment: NVS_ENZ_hSIRT1: NovaScreen (NVS) Enzymatic Assay for human Sirtuin 1 (SIRT1) (AID 2283219). The method, boiled down: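 Cell-free recombinant SIRT1 with a fluorescent substrate; substrate and product separated by electrophoretic mobility shift and read by fluorescence intensity, 1 h after dosing. Primary screen at 25 uM in duplicate; hits re-run in concentration-response up to 50 uM, relative to DMSO.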

For experiment [2], the target named is human Vascular Endothelial Growth Factor Receptor 1 (VEGFR1), FLT1 (gene 2321) (UniProt P17948). The experiment is described as follows: NVS_ENZ_hVEGFR1: NovaScreen (NVS) Enzymatic Assay for human Vascular Endothelial Growth Factor Receptor 1 (VEGFR1) (AID 2283226). Put shortly:
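Cell-free assay of recombinant human VEGFR1 kinase with substrate, measured 1 h after dosing; fluorescence with electrophoretic mobility-shift separation of substrate and product, referenced to DMSO; primary screen at 25 uM in duplicate, actives then run in concentration series.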

Experiment [3] has as its target human SRC Proto-Oncogene, Non-receptor Tyrosine Kinase (SRC), SRC (gene 6714) (UniProt P12931). As to the kind of experiment: NVS_ENZ_hSRC: NovaScreen (NVS) Enzymatic Assay for human SRC Proto-Oncogene, Non-receptor Tyrosine Kinase (SRC) (AID 2283223). How it is done: NVS_ENZ_hSRC is a biochemical, single-readout assay that uses extracted gene-proteins in a cell-free assay. Measurements were taken 1 hour after chemical dosing in a 384-well plate.NVS_ENZ_hSRC is one of one assay component(s) measured or calculated from the NVS_ENZ_hSRC assay. It is designed to make measurements of enzyme activity, a form of enzyme reporter, as detected with fluorescence intensity signals by Fluorescence and electrophoretic mobility shift technology.Data from the assay component NVS_ENZ_hSRC was analyzed into 1 assay endpoint. This assay endpoint, NVS_ENZ_hSRC, was analyzed in the positive analysis fitting direction relative to DMSO as the negative control and baseline of activity. Using a type of enzyme reporter, loss-of-signal activity can be used to understand changes in the enzymatic activity as they relate to the gene SRC. Furthermore, this assay endpoint can be referred to as a primary readout, because this assay has produced multiple assay endpoints where this one serves a enzymatic activity function. To generalize the intended target to other relatable targets, this assay endpoint is annotated to the kinase intended target family, where the subfamily is non-receptor tyrosine kinase.
Binding assays used specific radioligands (tritiated, iodinated) with non-radioactive competitive displacement ligands in agonist or antagonist protocols (as indicated) and various reference compounds and inhibitors to titrate specific binding to receptors and transporters. Most enzyme assays (CYPs, kinases, phosphatases, proteases, HDACs) used recombinant protein and specific substrates (fluorescence mostly, some colorimetric and radioactive) and inhibitors, followed by a biochemical separation of substrate and product. All assays for the biochemical HTS were initially run in duplicate at a single concentration (10 uM for CYP450 assays and 25 uM for all others). Assay-chemical combinations meeting a pre-defined threshold (e.g., 30% inhibition and other criteria defined below) were then run in singleton concentration-response format with maximum concentration of 20 uM for CYPs and 50 uM for all others. Each assay was run with positive and negative controls, and concurrent controls on every plate. The follow-up (secondary) screen tested active chemical-pairs in concentration series, as well as a few additional assays not tested in the primary screen, some selected negative inactives, and several cases re-run in the concentration series for confirmatory purposes.

Experiment [4] concerns the target human Vascular Endothelial Growth Factor Receptor 2 (VEGFR2), KDR (gene 3791) (UniProt P35968). As to the kind of experiment: NVS_ENZ_hVEGFR2: NovaScreen (NVS) Enzymatic Assay for human Vascular Endothelial Growth Factor Receptor 2 (VEGFR2) (AID 2283230). The method, boiled down:
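Cell-free recombinant VEGFR2 kinase, fluorescent substrate with electrophoretic mobility-shift separation; read 1 h after dosing. Screened at 25 uM in duplicate, hits to concentration-response up to 50 uM; loss-of-signal versus DMSO.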

Experiment [5] has as its target rabbit Imidazoline 2 Central (I2C), CKB (gene 100009085) (UniProt P00567). As to the kind of experiment: NVS_ENZ_rabI2C: NovaScreen (NVS) Enzymatic Assay for rabbit Imidazoline 2 Central (I2C) (AID 2283228). Put shortly:
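Rabbit brain membranes, cell-free; readout by filter-based scintillation counting 1.5 hours after dosing, loss of signal vs DMSO. Initial duplicate test at 25 uM, then concentration-response with 50 uM top concentration.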

Experiment [6] has as its target human Sirtuin 3 (SIRT3), SIRT3 (gene 23410) (UniProt Q9NTG7). The experiment is described as follows: NVS_ENZ_hSIRT3: NovaScreen (NVS) Enzymatic Assay for human Sirtuin 3 (SIRT3) (AID 2283222). Put shortly:
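Cell-free enzyme assay with recombinant protein and fluorescent substrate, product separated by electrophoretic mobility shift; read 1 hour after dosing. Screened in duplicate at 25 uM, then singleton concentration-response up to 50 uM; loss of signal versus DMSO.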

Experiment [7] has as its target human Sirtuin 2 (SIRT2), SIRT2 (gene 22933) (UniProt Q8IXJ6). As to the kind of experiment: NVS_ENZ_hSIRT2: NovaScreen (NVS) Enzymatic Assay for human Sirtuin 2 (SIRT2) (AID 2283217). Put shortly:
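Cell-free recombinant human SIRT2, fluorescent substrate with product separated by electrophoretic mobility shift, 1 hr. Screened in duplicate at 25 uM; hits rerun singly in concentration-response up to 50 uM, relative to DMSO.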

Experiment [8] deals with human Tropomyosin Receptor Kinase A (TRKA), NTRK1 (gene 4914) (UniProt P04629). The experiment is described as follows: NVS_ENZ_hTrkA: NovaScreen (NVS) Enzymatic Assay for human Tropomyosin Receptor Kinase A (TRKA) (AID 2283224). Put shortly: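 Recombinant human TrkA activity read after 1 h by fluorescence with electrophoretic mobility shift separating substrate and product. Primary screen in duplicate at 25 uM; actives were rerun in concentration-response up to 50 uM. Loss of signal versus DMSO.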

Experiment [9] addresses human Vascular Endothelial Growth Factor Receptor 3 (VEGFR3), FLT4 (gene 2324) (UniProt P35916). The experiment is described as follows: NVS_ENZ_hVEGFR3: NovaScreen (NVS) Enzymatic Assay for human Vascular Endothelial Growth Factor Receptor 3 (VEGFR3) (AID 2283229). Put shortly:
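Cell-free recombinant VEGFR3 kinase reaction with fluorescent substrate, read 1 h after dosing by electrophoretic mobility shift separation of substrate and product. Single-concentration duplicate screen at 25 uM, then concentration-response up to 50 uM; loss of activity versus DMSO.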

Experiment [10] concerns the target human Protein Tyrosine Phosphatase Receptor Type M (PTPRM), PTPRM (gene 5797) (UniProt P28827). As to the kind of experiment: NVS_ENZ_hPTPRM: NovaScreen (NVS) Enzymatic Assay for human Protein Tyrosine Phosphatase Receptor Type M (PTPRM) (AID 2283215). How it is done: NVS_ENZ_hPTPRM is a biochemical, single-readout assay that uses extracted gene-proteins in a cell-free assay. Measurements were taken 1.33 hours after chemical dosing in a 384-well plate.NVS_ENZ_hPTPRM is one of one assay component(s) measured or calculated from the NVS_ENZ_hPTPRM assay. It is designed to make measurements of enzyme activity, a form of enzyme reporter, as detected with fluorescence intensity signals by Fluorescence and electrophoretic mobility shift technology.Data from the assay component NVS_ENZ_hPTPRM was analyzed into 1 assay endpoint. This assay endpoint, NVS_ENZ_hPTPRM, was analyzed in the positive analysis fitting direction relative to DMSO as the negative control and baseline of activity. Using a type of enzyme reporter, loss-of-signal activity can be used to understand changes in the enzymatic activity as they relate to the gene PTPRM. Furthermore, this assay endpoint can be referred to as a primary readout, because this assay has produced multiple assay endpoints where this one serves a enzymatic activity function. To generalize the intended target to other relatable targets, this assay endpoint is annotated to the phosphatase intended target family, where the subfamily is receptor tyrosine phosphatase. […]

Consider 36 compounds from PubChem BioAssay (EPA / NIEHS).

For orientation: AC50 means the concentration giving half of the maximal activity seen.

Results filed as inconclusive are left out. The source made the active and inactive calls. Rule for the calls: active = hit-call score of the fitted dose curve at least 0.9, where 1 is the maximum; inconclusive = response in the unintended direction; inactive = score below 0.9.

Chain of rabbit Imidazoline 2 Central (I2C), CKB (gene 100009085) (P00567 whole entry, looked up): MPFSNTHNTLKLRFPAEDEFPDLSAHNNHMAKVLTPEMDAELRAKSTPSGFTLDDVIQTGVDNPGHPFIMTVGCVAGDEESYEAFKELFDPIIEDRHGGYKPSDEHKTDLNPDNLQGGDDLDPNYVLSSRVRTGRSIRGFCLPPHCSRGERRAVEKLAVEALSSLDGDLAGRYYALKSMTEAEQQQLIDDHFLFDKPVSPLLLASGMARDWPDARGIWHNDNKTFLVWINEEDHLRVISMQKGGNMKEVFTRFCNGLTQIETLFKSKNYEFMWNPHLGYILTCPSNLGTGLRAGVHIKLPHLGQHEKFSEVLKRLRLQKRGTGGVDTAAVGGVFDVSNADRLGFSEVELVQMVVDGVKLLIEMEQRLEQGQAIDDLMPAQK
Chain of human Sirtuin 3 (SIRT3), SIRT3 (gene 23410) (Q9NTG7 whole entry, looked up): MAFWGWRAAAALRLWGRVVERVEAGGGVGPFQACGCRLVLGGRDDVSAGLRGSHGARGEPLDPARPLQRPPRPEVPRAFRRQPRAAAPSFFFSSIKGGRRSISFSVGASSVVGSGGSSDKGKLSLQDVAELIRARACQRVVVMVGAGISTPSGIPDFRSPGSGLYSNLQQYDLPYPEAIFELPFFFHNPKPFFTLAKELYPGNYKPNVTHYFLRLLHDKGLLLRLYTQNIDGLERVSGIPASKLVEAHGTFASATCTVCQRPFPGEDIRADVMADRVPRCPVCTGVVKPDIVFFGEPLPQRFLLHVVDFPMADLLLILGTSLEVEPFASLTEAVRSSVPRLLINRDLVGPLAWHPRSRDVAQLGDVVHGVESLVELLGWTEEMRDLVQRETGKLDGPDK
Chain of human Sirtuin 2 (SIRT2), SIRT2 (gene 22933) (Q8IXJ6 whole entry, looked up): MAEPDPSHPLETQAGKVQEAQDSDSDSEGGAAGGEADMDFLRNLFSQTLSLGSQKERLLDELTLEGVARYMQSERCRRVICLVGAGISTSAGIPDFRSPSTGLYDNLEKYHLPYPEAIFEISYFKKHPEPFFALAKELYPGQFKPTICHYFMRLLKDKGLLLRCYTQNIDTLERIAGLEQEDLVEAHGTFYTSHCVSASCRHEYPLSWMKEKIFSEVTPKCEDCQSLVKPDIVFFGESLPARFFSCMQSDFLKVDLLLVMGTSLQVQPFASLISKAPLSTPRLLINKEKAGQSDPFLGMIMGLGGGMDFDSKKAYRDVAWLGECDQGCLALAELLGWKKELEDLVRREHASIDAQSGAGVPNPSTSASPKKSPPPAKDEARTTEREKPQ
Chain of human Vascular Endothelial Growth Factor Receptor 2 (VEGFR2), KDR (gene 3791) (P35968 whole entry, looked up): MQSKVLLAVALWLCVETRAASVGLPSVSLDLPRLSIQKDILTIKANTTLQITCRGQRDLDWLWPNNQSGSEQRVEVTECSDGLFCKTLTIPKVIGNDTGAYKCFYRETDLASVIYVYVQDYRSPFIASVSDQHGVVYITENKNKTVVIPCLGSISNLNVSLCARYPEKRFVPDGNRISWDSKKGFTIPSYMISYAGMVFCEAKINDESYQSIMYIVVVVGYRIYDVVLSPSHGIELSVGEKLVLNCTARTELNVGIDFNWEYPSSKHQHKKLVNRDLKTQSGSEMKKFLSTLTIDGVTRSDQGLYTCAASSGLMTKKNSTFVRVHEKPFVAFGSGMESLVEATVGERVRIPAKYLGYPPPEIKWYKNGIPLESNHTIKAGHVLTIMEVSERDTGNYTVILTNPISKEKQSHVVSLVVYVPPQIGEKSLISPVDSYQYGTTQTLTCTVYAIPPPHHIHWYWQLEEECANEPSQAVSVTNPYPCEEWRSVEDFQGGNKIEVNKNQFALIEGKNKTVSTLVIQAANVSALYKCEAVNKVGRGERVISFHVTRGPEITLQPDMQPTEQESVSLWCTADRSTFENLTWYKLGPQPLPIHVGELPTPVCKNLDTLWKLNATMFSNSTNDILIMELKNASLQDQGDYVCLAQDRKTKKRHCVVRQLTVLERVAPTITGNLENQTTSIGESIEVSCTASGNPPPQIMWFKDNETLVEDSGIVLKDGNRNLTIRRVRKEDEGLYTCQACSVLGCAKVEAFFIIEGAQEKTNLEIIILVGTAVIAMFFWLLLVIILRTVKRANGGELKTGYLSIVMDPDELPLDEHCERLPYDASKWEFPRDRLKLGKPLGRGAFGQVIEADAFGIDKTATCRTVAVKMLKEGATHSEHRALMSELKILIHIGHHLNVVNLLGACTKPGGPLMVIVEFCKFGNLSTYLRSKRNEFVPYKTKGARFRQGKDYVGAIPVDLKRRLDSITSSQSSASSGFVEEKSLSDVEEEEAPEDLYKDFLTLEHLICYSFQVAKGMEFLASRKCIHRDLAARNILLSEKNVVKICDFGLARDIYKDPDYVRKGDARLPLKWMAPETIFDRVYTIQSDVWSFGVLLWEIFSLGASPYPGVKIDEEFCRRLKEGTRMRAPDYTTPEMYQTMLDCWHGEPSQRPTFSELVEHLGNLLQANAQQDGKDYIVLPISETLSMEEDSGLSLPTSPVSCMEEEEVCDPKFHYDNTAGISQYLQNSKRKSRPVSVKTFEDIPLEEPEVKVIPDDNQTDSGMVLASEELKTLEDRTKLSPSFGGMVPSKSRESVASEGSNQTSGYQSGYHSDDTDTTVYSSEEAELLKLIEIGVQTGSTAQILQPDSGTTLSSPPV
Chain of human SRC Proto-Oncogene, Non-receptor Tyrosine Kinase (SRC), SRC (gene 6714) (P12931 whole entry, looked up): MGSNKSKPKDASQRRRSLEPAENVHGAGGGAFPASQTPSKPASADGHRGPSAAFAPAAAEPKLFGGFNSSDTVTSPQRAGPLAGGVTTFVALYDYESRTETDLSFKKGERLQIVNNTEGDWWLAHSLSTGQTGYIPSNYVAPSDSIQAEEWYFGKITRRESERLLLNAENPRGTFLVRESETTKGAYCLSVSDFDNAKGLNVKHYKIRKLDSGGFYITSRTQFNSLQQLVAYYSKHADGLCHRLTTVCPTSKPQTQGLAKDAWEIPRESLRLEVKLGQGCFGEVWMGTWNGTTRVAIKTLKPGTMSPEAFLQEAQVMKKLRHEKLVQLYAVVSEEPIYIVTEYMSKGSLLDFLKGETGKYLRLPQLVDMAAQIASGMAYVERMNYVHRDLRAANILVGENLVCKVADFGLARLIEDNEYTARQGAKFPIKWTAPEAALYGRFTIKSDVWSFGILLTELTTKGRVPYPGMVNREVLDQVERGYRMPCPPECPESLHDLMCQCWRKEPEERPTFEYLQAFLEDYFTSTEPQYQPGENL
Chain of human Sirtuin 1 (SIRT1), SIRT1 (gene 23411) (Q96EB6 whole entry, looked up): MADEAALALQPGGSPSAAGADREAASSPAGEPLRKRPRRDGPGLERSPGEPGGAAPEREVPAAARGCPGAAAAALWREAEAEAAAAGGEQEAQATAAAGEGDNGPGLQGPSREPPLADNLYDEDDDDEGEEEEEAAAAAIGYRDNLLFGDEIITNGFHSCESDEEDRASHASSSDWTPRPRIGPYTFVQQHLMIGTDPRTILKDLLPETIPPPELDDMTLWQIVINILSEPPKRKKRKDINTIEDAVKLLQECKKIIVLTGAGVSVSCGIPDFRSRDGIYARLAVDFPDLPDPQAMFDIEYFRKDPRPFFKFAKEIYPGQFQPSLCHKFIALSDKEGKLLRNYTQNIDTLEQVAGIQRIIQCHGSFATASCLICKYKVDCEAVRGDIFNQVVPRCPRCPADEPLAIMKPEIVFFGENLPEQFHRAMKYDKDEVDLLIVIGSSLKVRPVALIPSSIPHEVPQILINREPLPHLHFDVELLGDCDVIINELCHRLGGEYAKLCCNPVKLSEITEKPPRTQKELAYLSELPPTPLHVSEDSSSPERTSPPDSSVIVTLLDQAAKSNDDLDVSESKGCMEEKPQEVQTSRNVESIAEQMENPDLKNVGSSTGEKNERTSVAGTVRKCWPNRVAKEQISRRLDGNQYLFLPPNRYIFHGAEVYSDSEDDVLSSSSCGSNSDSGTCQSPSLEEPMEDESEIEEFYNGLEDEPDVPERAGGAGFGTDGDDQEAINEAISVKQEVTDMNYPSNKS
Chain of human Tropomyosin Receptor Kinase A (TRKA), NTRK1 (gene 4914) (P04629 whole entry, looked up): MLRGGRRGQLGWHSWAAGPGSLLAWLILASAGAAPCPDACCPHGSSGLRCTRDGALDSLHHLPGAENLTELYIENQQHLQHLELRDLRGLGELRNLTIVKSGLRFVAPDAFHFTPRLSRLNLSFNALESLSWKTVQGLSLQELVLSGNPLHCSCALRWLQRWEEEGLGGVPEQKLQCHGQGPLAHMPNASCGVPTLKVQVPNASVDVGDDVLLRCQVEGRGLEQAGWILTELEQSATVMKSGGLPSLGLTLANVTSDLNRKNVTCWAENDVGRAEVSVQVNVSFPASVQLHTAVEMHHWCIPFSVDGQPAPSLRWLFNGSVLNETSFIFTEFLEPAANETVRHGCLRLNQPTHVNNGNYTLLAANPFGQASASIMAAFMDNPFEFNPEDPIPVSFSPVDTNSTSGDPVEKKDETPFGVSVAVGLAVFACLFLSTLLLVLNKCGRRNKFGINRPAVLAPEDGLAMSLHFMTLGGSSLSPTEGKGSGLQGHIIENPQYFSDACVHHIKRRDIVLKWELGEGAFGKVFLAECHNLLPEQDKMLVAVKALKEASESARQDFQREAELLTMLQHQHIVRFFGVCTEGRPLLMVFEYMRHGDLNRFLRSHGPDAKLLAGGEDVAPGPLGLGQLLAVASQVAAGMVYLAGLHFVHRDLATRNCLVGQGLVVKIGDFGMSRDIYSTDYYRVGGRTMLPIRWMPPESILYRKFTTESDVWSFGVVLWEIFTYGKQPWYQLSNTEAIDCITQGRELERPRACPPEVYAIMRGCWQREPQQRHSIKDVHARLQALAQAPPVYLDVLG

For the compound `Cc1ccc(C(C)C)c(O)c1`, the result in experiment [1] was inactive.

`CCCCCCCCCCC`: the call in [2] was inactive.

Take `c1cc(-c2ccncc2)ccn1`: in [1], the outcome was inactive.

Regarding `CCCc1cc(=O)[nH]c(=S)[nH]1`, the call in experiment [3] was inactive.

Take `CCCCCCCCCCCCCO`: the result in experiment [4] was inactive.

As to `CC(C)(C)c1cc(O)c(C(C)(C)C)cc1O`, in experiment [4], the outcome was inactive.

In the case of `CC1(C)NC(=O)NC1=O`, the call in experiment [3] was inactive.

Turning to `CN1CCN(Cc2cc(-c3ccc4[nH]c(=O)oc4c3)co2)[C@@H](c2ccc(F)cc2)C1`, the AC50 in [5] is 22 µM (active).

Regarding `COc1cc(-c2nc(NC(=O)c3cc4cc(C)cc(C)c4n3CC(=O)O)sc2CCC2CCCCC2)c(OC)cc1Cl`, the concentration at half-maximal activity (AC50) in experiment [6] is 30.3 µM (active); in [4], 7.16 µM (active).

Consider `Oc1ccc2c(c1)OC[C@@H](N1CCC(O)(c3ccc(F)cc3)CC1)[C@H]2O`, for which the outcome in [5] was inactive.

As for `CCOc1ccc2c(c1)C(C)=CC(C)(C)N2`, the compound was classed as inactive in experiment [5].

Take `Cc1nc(-c2ccc3c(c2)CCN(CCC2CCC(NC(=O)/C=C/c4ccc(F)cc4)CC2)CC3)no1` (stereo unspecified): the compound was classed as inactive in experiment [7], in experiment [1] and in experiment [6].

Consider `C=CCOC(=O)c1ccccc1C(=O)OCC=C`, for which the compound was called inactive in experiment [7].

For `NC(=O)Cn1c(=O)cc(CCN2CCN(c3nccc4sccc34)CC2)c2ccc(F)cc21`, the compound was called inactive in experiment [5].

`CC1=C(/C=C/C(C)=C/C=C/C(C)=C/CO)C(C)(C)CCC1`: the outcome in [1], in experiment [8], in [2], in [9] and in experiment [4] was inactive.

`Cc1cccc([N+](=O)[O-])c1C`: the call in experiment [1] was inactive.

Regarding `CCCCCCOCCO`, the call in experiment [4] was inactive.

Take `CCCCCCCC=O`: in experiment [1], the result was inactive.

Turning to `O=C(OCCCCCOC(=O)c1ccccc1)c1ccccc1`, the compound was called inactive in [10], in experiment [1], in experiment [3] and in experiment [4].

For `O=C(N[C@@H](Cc1ccccc1)[C@@H](O)C(=O)N1C[C@@H](O)[C@@H](O)C1)c1cc2cc(Cl)ccc2[nH]1`, the compound was called inactive in experiment [5].

Take `Cc1cc(NC(=O)C(=O)O)cc(C)c1Oc1ccc(O)c2c1CCC2`: in experiment [1], the AC50 is 25 µM (active).

As to `CC(=O)C(C)=CC1C(C)=CCCC1(C)C` (stereo unspecified), the compound was classed as inactive in [1].

On to `NCCO`, for which the compound was called inactive in experiment [1], in experiment [3], in experiment [2], in [9] and in [4].

Take `Cc1cccc(Nc2cc(Cl)nc(SCC(=O)O)n2)c1C`: the compound was called inactive in [1] and in experiment [6].

As for `CCOC(=O)CCC(=O)OCC`, the result in [5] was inactive.

As for `Cc1oc(-c2ccccc2)nc1CCOc1cccc2c1ccn2CCC(=O)O`, the compound was called inactive in experiment [3], in experiment [2] and in experiment [4].

As for `CC1(C)CC(N=C=O)CC(C)(CN=C=O)C1` (stereo unspecified), the compound was called inactive in [6].

Turning to `NCC1(Cc2noc(=O)[nH]2)CCCCC1`, the outcome in experiment [1] was inactive.

As to `CCc1c(C(=O)NN2CCCCC2)nn(-c2ccc(Cl)cc2Cl)c1-c1ccc(Br)cc1`, the compound was classed as inactive in experiment [2] and in [4].

Take `CC(C)c1ccc(C(=O)N=C(N)N)cc1S(C)(=O)=O`: the result in [7] and in [6] was inactive.

In the case of `CN[C@H]1CC[C@@H](c2ccc(Cl)c(Cl)c2)c2ccc(S(N)(=O)=O)cc21`, the compound was classed as inactive in [4].

Consider `FC(F)(F)C(F)(F)C(F)(F)C(F)(F)C(F)(F)C(F)(F)CCI`, for which the compound was classed as inactive in [8] and in experiment [2].

On to `O=c1[nH]cc(F)c(=O)[nH]1`, for which the result in experiment [4] was inactive.

Consider `Cc1c(C(=O)O)c(O)cc2c1C(=O)c1c(O)c([C@@H]3O[C@H](CO)[C@@H](O)[C@H](O)[C@H]3O)c(O)c(O)c1C2=O`, for which the compound was called inactive in experiment [1].

`CCCCc1ccc2c(n1)[C@@H](c1ccc(OC)cc1C[C@H](C)C(=O)O)[C@H](C(=O)O)[C@H]2c1ccc2c(c1)OCO2`: in experiment [2], the outcome was inactive.

Take `Nc1ccccc1N`: the compound was called inactive in experiment [5].
